Experimental data as given in the supplement of paper PMC9694430.

Assays:
Experiment in all cases: thermal shift delta Tm vs DMSO control; higher = stronger stabilization (binding)
Conditions in all cases: 12.5 µM; protein concentration 2 µM
LOC_OS01G01410-cb001 = test system: LOC_OS01G01410-cb001
How it was run: (§1)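 Thermal shift values come from differential scanning fluorimetry on purified rice kinase domains made in E. coli, with melting temperatures obtained from Boltzmann fits. Samples of 19.5 μl held 2 μM kinase, 100 mM potassium phosphate pH 7.5, 150 mM NaCl, 10% glycerol, 5 × SYPRO Orange and compound in DMSO, and were heated from 25°C to 95°C at 0.05°C/s. Each shift is a triplicate mean relative to the DMSO-only protein sample.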

LOC_OS01G02750-cb003 = test system: LOC_OS01G02750-cb003
How it was run: as §1

LOC_OS01G10900-cb004 = test system: LOC_OS01G10900-cb004
How it was run: as §1

LOC_OS01G13800-cb001 = test system: LOC_OS01G13800-cb001
How it was run: as §1

LOC_OS01G14860-cb001 = test system: LOC_OS01G14860-cb001
How it was run: as §1

LOC_OS01G21960-cb002 = test system: LOC_OS01G21960-cb002
How it was run: as §1

LOC_OS01G39600-cb002 = test system: LOC_OS01G39600-cb002
How it was run: as §1

LOC_OS01G48390-cb002 = test system: LOC_OS01G48390-cb002
How it was run: as §1

LOC_OS01G51400-cb002 = test system: LOC_OS01G51400-cb002
How it was run: as §1

LOC_OS01G52050-cb004 = test system: T1, LOC_OS01G52050-cb004
T1 sequence (whole entry): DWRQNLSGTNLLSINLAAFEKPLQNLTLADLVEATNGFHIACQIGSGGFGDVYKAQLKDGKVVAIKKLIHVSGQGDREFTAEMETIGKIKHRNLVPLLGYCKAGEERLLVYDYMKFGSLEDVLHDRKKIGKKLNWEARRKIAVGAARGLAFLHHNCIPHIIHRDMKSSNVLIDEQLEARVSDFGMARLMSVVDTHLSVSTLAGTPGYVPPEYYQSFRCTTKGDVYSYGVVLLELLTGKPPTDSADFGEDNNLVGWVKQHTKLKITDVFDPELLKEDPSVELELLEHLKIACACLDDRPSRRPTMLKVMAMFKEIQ
How it was run: as §1

LOC_OS01G57100-cb003 = test system: LOC_OS01G57100-cb003
How it was run: as §1

LOC_OS01G60330-cb001 = test system: LOC_OS01G60330-cb001
How it was run: as §1

LOC_OS01G60700-cb002 = test system: LOC_OS01G60700-cb002
How it was run: as §1

LOC_OS01G63280-cb003 = test system: LOC_OS01G63280-cb003
How it was run: as §1

LOC_OS01G67340-cb003 = test system: LOC_OS01G67340-cb003
How it was run: as §1

LOC_OS01G70970-cb002 = test system: LOC_OS01G70970-cb002
How it was run: as §1

LOC_OS02G07810-cb001 = test system: LOC_OS02G07810-cb001
How it was run: as §1

LOC_OS02G08530-cb003 = test system: LOC_OS02G08530-cb003
How it was run: as §1

LOC_OS02G14120-cb001 = test system: LOC_OS02G14120-cb001
How it was run: as §1

LOC_OS02G17970-cb001 = test system: LOC_OS02G17970-cb001
How it was run: as §1
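Note: purified Escherichia coli-expressed rice kinase domain construct.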

SMILES	thermal shift delta Tm (LOC_OS01G01410-cb001) [°C]	thermal shift delta Tm (LOC_OS01G02750-cb003) [°C]	thermal shift delta Tm (LOC_OS01G10900-cb004) [°C]	thermal shift delta Tm (LOC_OS01G13800-cb001) [°C]	thermal shift delta Tm (LOC_OS01G14860-cb001) [°C]	thermal shift delta Tm (LOC_OS01G21960-cb002) [°C]	thermal shift delta Tm (LOC_OS01G39600-cb002) [°C]	thermal shift delta Tm (LOC_OS01G48390-cb002) [°C]	thermal shift delta Tm (LOC_OS01G51400-cb002) [°C]	thermal shift delta Tm (LOC_OS01G52050-cb004) [°C]	thermal shift delta Tm (LOC_OS01G57100-cb003) [°C]	thermal shift delta Tm (LOC_OS01G60330-cb001) [°C]	thermal shift delta Tm (LOC_OS01G60700-cb002) [°C]	thermal shift delta Tm (LOC_OS01G63280-cb003) [°C]	thermal shift delta Tm (LOC_OS01G67340-cb003) [°C]	thermal shift delta Tm (LOC_OS01G70970-cb002) [°C]	thermal shift delta Tm (LOC_OS02G07810-cb001) [°C]	thermal shift delta Tm (LOC_OS02G08530-cb003) [°C]	thermal shift delta Tm (LOC_OS02G14120-cb001) [°C]	thermal shift delta Tm (LOC_OS02G17970-cb001) [°C]
CC(C)CC(=O)Nc1n[nH]c2c1CN(C(=O)C1CCN(C)CC1)C2(C)C	0.12	1.36	0.4	0.44	6.4	1.05	-0.1	0.75	0.45	0.59	1.01	1.35	0.94	0.65	0.25	0.19	1.09	0.95	0.04	1.36
COc1cc2c(cc1OC)[C@@H]1C(=O)c3ccc4c(c3O[C@@H]1CO2)C=CC(C)(C)O4 [Deguelin]	0.07	0.45	0.52	0.41	0.23	0.41	-0.1	0.4	-0.11	0.13	1.25	1.41	0.73	0.43	0.31	0.2	0.57	0.83	0.97	1.35
COc1cc2ncnc(Nc3ccc(O)c(Br)c3)c2cc1OC	1.47	-0.02	0.65	-0.02	0.9	0.93	-1.06	3	0.29	1.31	0.74	0.32	1.72	0.92	0.7	0.81	0.81	1.8	7.45	1.06
CNCc1ccc(-c2cc(-c3nc(-c4ccc(S(=O)(=O)C(C)C)cc4)cnc3N)on2)cc1	1.4	1.1	3	0.25	4.67	1.88	1.85	0.69	0.46	1.41	1.41	0.91	1.58	0.5	0.06	0.3	2.33	1.56	2.23	1.43
Cc1ccc(NC(=O)c2ccc(CN3CC[C@H](N(C)C)C3)c(C(F)(F)F)c2)cc1Nc1nccc(-c2cncnc2)n1 [Bafetinib (INNO-406)]	0.65	0.59	0.73	0.04	0.5	0.66	-0.18	1.17	0.46	0.61	1.86	0.46	1.32	0.68	0.51	0.51	0.39	1.13	0.81	0.5
CCOc1cn(-c2ccc(F)cc2C)nc1C(=O)Nc1ccc(Oc2ccnc3cc(OC)c(OC)cc23)c(F)c1	0.08	1.86	0.01	-0.07	0.5	-0.29	0.58	0.48	0.45	2.08	0.32	1.07	0.34	0.6	0.43	0.98	0.56	1.15	2.96	0.55
